# Assay results from ChEMBL document CHEMBL1961873, “Compounds: GSK PKIS; Assays: Nanosyn kinase panel” (2012).
# Key:
# [1] = target: Serine/threonine-protein kinase pim-2 (Homo sapiens) (UniProt Q9P1W9); conditions: at 1 µM;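 also: each value is a mean of the inhibition measurements against the kinase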
# [2] = target: Serine/threonine-protein kinase pim-3 (Homo sapiens) (UniProt Q86V86); conditions: at 0.1 µM
# [3] = target: Serine/threonine-protein kinase pim-3 (Homo sapiens) (UniProt Q86V86); conditions: at 1 µM
# [4] = target: T1, MAP kinase-activated protein kinase 5 (Homo sapiens) (UniProt Q8IW41); conditions: at 0.1 µM
# T1 sequence (whole entry): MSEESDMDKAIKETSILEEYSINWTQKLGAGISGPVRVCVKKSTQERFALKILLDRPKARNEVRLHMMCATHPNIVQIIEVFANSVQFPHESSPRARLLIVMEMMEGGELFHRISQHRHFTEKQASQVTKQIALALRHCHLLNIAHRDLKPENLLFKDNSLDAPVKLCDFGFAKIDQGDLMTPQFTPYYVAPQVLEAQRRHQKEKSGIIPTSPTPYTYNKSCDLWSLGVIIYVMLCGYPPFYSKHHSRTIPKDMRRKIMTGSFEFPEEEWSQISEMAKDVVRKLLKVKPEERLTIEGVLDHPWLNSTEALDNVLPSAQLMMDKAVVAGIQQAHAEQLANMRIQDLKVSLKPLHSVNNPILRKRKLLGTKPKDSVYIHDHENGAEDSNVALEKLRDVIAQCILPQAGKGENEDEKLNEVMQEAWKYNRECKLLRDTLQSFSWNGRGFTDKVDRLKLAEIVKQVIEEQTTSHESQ
# [5] = target: T1, MAP kinase-activated protein kinase 5 (Homo sapiens); conditions: at 1 µM
# [6] = target: Serine/threonine-protein kinase SIK1 (Homo sapiens) (UniProt P57059); conditions: at 0.1 µM
# [7] = target: Serine/threonine-protein kinase SIK1 (Homo sapiens) (UniProt P57059); conditions: at 1 µM
# [8] = target: Serine/threonine-protein kinase SIK2 (Homo sapiens) (UniProt Q9H0K1); conditions: at 0.1 µM
# [9] = target: Serine/threonine-protein kinase SIK2 (Homo sapiens) (UniProt Q9H0K1); conditions: at 1 µM
# [10] = target: T2, Serine/threonine-protein kinase TBK1 (Homo sapiens) (UniProt Q9UHD2); conditions: at 0.1 µM
# T2 sequence (whole entry): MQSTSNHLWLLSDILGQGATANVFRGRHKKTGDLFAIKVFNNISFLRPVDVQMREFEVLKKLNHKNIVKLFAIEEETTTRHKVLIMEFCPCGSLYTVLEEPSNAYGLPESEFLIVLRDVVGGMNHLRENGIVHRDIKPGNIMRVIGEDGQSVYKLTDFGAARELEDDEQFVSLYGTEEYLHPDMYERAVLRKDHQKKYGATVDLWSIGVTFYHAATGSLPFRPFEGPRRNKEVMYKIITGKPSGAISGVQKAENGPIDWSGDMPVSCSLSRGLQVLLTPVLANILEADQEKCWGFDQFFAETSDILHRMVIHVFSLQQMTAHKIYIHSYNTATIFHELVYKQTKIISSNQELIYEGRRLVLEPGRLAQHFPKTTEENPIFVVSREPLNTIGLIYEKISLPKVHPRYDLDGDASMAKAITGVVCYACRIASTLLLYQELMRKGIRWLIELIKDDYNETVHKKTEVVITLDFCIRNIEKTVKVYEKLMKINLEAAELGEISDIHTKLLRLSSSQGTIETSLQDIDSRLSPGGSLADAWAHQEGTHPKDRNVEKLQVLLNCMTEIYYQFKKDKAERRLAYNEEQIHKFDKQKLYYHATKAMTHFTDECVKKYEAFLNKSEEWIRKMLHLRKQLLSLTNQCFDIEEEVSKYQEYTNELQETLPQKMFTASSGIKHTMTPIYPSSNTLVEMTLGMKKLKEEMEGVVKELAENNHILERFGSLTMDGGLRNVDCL
# [11] = target: T2, Serine/threonine-protein kinase TBK1 (Homo sapiens); conditions: at 1 µM
# [12] = target: T3, Testis-specific serine/threonine-protein kinase 1 (Homo sapiens) (UniProt Q9BXA7); conditions: at 0.1 µM
# T3 sequence (whole entry): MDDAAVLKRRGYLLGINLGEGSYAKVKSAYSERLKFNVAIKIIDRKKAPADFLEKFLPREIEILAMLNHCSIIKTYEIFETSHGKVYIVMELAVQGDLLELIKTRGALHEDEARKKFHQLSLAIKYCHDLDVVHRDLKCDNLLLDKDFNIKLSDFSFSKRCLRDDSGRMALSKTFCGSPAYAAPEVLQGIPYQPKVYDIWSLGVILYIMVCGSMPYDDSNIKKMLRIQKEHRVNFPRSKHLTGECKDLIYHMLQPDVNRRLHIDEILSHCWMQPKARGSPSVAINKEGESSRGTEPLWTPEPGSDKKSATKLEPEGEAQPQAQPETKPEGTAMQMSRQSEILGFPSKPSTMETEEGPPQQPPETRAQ
# [13] = target: T3, Testis-specific serine/threonine-protein kinase 1 (Homo sapiens); conditions: at 1 µM
# [14] = target: T4, Testis-specific serine/threonine-protein kinase 2 (Homo sapiens) (UniProt Q96PF2); conditions: at 0.1 µM
# T4 sequence (whole entry): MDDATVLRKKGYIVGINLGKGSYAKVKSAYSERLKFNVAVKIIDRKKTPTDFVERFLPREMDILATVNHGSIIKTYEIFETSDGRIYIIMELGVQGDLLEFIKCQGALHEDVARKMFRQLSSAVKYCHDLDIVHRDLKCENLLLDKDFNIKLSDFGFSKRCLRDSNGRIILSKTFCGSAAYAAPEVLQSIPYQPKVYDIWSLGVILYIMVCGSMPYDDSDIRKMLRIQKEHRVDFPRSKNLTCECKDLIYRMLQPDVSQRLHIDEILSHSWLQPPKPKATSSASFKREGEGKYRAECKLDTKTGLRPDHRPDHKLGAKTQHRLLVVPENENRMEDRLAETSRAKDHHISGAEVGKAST
# [15] = target: T4, Testis-specific serine/threonine-protein kinase 2 (Homo sapiens); conditions: at 1 µM
# [16] = target: Casein kinase I isoform alpha (Homo sapiens) (UniProt P48729); conditions: at 0.1 µM
# [17] = target: Casein kinase I isoform alpha (Homo sapiens) (UniProt P48729); conditions: at 1 µM
# [18] = target: Casein kinase I isoform gamma-1 (Homo sapiens) (UniProt Q9HCP0); conditions: at 0.1 µM
# [19] = target: Casein kinase I isoform gamma-1 (Homo sapiens) (UniProt Q9HCP0); conditions: at 1 µM
# [20] = target: Casein kinase I isoform gamma-2 (Homo sapiens) (UniProt P78368); conditions: at 0.1 µM;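 also: values are mean inhibition figures reported as part of the GSK PKIS dataset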
# Casein kinase I isoform gamma-2 (Homo sapiens), sequence (P78368 whole entry, looked up, canonical isoform): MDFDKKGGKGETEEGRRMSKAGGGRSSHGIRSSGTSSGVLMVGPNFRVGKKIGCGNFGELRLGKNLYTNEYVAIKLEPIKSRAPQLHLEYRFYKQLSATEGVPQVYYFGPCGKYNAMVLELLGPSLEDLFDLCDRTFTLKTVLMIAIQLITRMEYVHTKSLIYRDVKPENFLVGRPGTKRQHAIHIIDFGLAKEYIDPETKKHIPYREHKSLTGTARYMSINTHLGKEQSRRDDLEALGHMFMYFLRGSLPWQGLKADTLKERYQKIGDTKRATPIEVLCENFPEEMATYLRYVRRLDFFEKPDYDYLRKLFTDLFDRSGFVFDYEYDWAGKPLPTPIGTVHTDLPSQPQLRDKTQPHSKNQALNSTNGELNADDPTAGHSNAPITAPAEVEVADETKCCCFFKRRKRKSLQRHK
# Serine/threonine-protein kinase SIK1 (Homo sapiens), sequence (P57059 whole entry): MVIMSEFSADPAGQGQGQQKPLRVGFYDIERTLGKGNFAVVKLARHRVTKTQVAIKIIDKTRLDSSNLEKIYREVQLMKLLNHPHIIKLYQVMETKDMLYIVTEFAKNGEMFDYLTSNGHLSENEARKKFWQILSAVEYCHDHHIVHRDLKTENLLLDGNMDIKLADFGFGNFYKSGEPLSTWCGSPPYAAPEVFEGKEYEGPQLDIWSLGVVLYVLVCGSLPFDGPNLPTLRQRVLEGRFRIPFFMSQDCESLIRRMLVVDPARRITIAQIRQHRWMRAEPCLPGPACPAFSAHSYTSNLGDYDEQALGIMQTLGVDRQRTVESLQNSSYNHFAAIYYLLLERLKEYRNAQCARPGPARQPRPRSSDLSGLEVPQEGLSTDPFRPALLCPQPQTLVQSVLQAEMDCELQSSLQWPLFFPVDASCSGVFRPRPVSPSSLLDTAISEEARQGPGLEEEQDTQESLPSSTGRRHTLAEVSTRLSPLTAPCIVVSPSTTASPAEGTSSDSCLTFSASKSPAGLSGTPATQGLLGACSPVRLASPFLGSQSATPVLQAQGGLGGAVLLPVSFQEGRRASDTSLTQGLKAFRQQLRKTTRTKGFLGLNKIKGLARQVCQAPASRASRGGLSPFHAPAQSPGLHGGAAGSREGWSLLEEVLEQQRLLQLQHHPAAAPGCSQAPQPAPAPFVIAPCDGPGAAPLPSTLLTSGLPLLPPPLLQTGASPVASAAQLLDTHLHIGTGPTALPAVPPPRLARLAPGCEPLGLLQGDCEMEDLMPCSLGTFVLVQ
# Serine/threonine-protein kinase pim-2 (Homo sapiens), sequence (Q9P1W9 whole entry, looked up): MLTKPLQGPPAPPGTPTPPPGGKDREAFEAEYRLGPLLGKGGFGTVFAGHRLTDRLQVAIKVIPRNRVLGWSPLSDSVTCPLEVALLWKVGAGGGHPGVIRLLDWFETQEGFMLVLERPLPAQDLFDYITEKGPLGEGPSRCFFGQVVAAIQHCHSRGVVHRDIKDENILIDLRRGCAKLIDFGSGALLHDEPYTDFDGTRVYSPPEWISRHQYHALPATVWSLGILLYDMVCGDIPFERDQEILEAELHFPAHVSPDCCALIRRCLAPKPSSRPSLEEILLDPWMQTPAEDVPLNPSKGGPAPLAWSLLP
# Serine/threonine-protein kinase SIK2 (Homo sapiens), sequence (Q9H0K1 whole entry, looked up): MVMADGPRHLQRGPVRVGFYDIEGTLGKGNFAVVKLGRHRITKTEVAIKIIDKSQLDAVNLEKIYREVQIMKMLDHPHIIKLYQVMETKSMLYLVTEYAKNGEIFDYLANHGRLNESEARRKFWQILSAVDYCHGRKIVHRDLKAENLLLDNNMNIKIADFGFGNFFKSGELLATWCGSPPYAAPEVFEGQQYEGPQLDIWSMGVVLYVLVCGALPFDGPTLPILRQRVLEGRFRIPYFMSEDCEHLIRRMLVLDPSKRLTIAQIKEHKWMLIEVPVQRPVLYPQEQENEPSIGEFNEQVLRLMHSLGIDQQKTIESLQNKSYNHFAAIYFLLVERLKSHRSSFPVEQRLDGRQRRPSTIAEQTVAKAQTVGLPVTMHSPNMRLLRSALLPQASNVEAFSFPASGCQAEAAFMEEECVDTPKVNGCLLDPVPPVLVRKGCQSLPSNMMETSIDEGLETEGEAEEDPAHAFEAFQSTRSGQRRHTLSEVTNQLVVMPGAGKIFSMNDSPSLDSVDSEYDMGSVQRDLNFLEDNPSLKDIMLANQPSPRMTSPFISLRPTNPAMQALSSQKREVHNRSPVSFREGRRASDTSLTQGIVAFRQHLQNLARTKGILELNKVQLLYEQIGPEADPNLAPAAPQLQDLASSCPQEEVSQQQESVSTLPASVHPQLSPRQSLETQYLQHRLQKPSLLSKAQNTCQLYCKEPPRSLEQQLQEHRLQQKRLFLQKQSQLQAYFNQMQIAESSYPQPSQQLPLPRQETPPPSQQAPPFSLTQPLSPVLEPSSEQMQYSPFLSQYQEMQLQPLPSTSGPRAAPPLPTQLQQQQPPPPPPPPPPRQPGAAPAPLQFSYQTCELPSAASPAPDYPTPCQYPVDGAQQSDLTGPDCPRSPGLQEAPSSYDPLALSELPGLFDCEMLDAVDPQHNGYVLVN
# Casein kinase I isoform gamma-1 (Homo sapiens), sequence (Q9HCP0 whole entry, looked up, canonical isoform): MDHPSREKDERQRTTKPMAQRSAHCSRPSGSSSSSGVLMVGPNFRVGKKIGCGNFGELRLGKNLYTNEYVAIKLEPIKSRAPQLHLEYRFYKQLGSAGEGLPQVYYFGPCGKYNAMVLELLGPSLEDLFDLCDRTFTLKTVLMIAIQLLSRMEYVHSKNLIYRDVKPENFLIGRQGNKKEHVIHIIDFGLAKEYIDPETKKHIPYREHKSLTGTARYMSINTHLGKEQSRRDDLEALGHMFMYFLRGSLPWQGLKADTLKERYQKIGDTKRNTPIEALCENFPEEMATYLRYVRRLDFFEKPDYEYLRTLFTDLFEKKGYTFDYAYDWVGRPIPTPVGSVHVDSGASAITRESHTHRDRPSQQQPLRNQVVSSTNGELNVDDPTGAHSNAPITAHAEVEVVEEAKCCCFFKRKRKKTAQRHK
# Casein kinase I isoform alpha (Homo sapiens), sequence (P48729 2-337 limits assumed): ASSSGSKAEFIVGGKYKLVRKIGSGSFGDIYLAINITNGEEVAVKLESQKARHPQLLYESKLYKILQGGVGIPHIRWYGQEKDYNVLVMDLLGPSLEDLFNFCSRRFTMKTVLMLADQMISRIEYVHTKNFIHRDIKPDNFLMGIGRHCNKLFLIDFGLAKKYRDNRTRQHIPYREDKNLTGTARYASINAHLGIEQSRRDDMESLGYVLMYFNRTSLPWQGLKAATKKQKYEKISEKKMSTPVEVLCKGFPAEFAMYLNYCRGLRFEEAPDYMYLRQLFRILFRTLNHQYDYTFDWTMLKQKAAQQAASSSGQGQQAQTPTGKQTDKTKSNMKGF
Compound,inhibition [1] [%],inhibition [2] [%],inhibition [3] [%],inhibition [4] [%],inhibition [5] [%],inhibition [6] [%],inhibition [7] [%],inhibition [8] [%],inhibition [9] [%],inhibition [10] [%],inhibition [11] [%],inhibition [12] [%],inhibition [13] [%],inhibition [14] [%],inhibition [15] [%],inhibition [16] [%],inhibition [17] [%],inhibition [18] [%],inhibition [19] [%],inhibition [20] [%]
O=S(=O)(CCNCc1ccc(-c2ccc3ncnc(Nc4ccc(OCc5cccc(F)c5)c(Cl)c4)c3c2)o1)c1ccccc1,0.58,-0.16,1.33,2.07,2.09,3.17,9.64,2.1,6.58,4.82,5.89,4.61,5.43,2.59,3.64,4.43,6.02,4.93,6.77,4.49
CS(=O)(=O)CCNCc1coc(-c2ccc3ncnc(Nc4ccc(OCc5ccccc5)cc4)c3c2)c1,0.48,1.2,3.43,1.41,1.21,1.7,8.27,-0.18,5.7,2.64,2.44,1.84,3.84,2.99,2.93,1.56,4.42,1.97,2.4,1.63
COc1ccc2[nH]c3c4[nH]c5ccc(OC)cc5c4c4c(c3c2c1)C(=O)NC4=O,68.3,66.7,82.7,2.48,8.8,26.9,77.2,56.4,78.2,10.9,53.9,3.96,11.6,3.41,4.83,2.15,5.69,4.82,4.21,2.32
Cc1cccc(Nc2ncc(-c3ccccc3)o2)c1,0.42,-0.05,1.97,1.69,0.97,3.47,12.8,-1.34,9.41,2.6,7.09,2.67,4.49,0.72,1.53,3.35,9.63,2.09,4.93,1.92
CCc1nn2ncccc2c1-c1ccnc(NC2CC2)n1,1.22,0.67,4.22,0.66,1.12,0.6,7.84,0.42,2.21,2.11,3.02,1.98,3.93,1.82,2.06,4.3,15.9,1.08,2.03,1.32
COc1cccc(-n2ncc3c(N/N=C/c4ccc(F)cc4)ncnc32)c1,0.1,0.77,0.03,1.85,2.88,9.59,14,6.43,13.7,2.42,6.85,3.31,5.3,4.45,2.25,4.03,4.98,3.78,4.75,3.98
Fc1ccc(-c2nn3ncccc3c2-c2ccnc(Nc3ccc4c(c3)OCCO4)n2)cc1,-0.97,-2.21,-3.73,0.63,0.49,10.5,38.4,18.8,44.6,5.89,4.55,4.06,2.68,1.3,1.02,39.5,72.5,14.8,58.5,11.1
c1ccc(COc2ccc(Nc3ncnc4ccc(-c5ccco5)cc34)cc2)cc1,1.2,-0.14,0.8,0.38,0.36,1.4,7.46,-3.82,1.35,-0.27,0.67,-0.63,0.68,0.44,-0.19,-0.74,0.74,0.87,1.15,1.03
COc1ccc(-c2nn3ncccc3c2-c2ccnc(Nc3ccc4c(c3)OCCO4)n2)cc1,1.11,0.26,2.15,0.05,-0.76,1.35,12.5,-0.55,6.1,-0.73,1.43,-0.54,-0.16,1.42,-0.78,0,3.14,1.16,3.57,1.93
Cc1ccc2c(-c3ccnc(Nc4ccccc4)n3)c(-c3ccc(F)cc3)nn2n1,0.72,-1.46,-3.61,0.87,-0.35,1.9,24.1,13.3,33.2,1.85,2.79,2.68,0.03,2.66,-2.67,33.6,70.7,5.48,32,5.54
c1ccc(-c2nc3n(c2-c2ccc4c(c2)OCO4)CCC3)nc1,0.83,0.35,1.07,0.81,0.42,2.02,4.54,0.11,3.1,1,2.71,0.83,-0.01,0.79,0.57,22.2,60.1,1.06,2.79,1.64
CCCN(CCS(C)(=O)=O)Cc1ccc(-c2ccc3ncnc(Nc4ccc(OCc5cccc(F)c5)c(Cl)c4)c3c2)o1,0.55,0.79,1.71,0.4,0.36,5.69,6.39,4.14,7.64,2.46,5.16,2.58,1.44,0.97,0.36,1.49,3.77,1.24,1.53,0.76
FC(F)(F)c1cccc(-c2nn3ncccc3c2-c2ccnc(Nc3ccc4c(c3)OCCO4)n2)c1,0.66,-1.58,-2.3,0.49,-0.29,3.06,6.62,3.42,6.02,0.3,2.28,2.75,1.2,-0.07,-1.1,1.53,4.39,2.58,4.21,1.92
